Consider 40 molecules from PubChem BioAssay (NCATS).

Results filed as inconclusive are left out. A call without a number means that no potency is given here. Values without a mark were called inactive. Active and inactive are the calls of the source. The call rests on the fitted dose curve; in most records, active means well fitted cell-killing curve with a large enough effect; inconclusive means small, poorly fitted or top-dose-only effect; inactive means no such curve, though single readings can be large or run the other way.
Potency means the concentration at half of the fitted maximal effect.

This test in a line: qHTS of pediatric cancer cell lines to identify multiple opportunities for drug repurposing: Primary screen for OHS-50 cells (AID 1347103). Further: nearly all actives have a fitted effect of over 40% in size. To be noted: OHS-50 osteosarcoma viability, CellTiter-Glo luminescence, 48 h; series mostly up to 57.3 µM. An excerpt: Drug repurposing or repositioning has been offered as a strategy for drug development in oncology programs. This approach has special potential for childhood cancers and other rare or orphan diseases, where the expected return on new drug development has been a disincentive to pharmaceuticals.
In this project we exploit the poly-pharmacology of drugs to discover new indications via phenotypic screening of a panel of 19 well-characterized cell lines derived from solid tumors seen in children and adolescents. The goal is to identify approved drugs with previously unrecognized anticancer properties that has the potential to reveal new mechanisms and biological processes involved in carcinogenesis or drug resistance. We employed a titration-based paradigm (quantitative high-throughput screening or qHTS), where all compounds were tested at multiple concentrations for their effect on cell viability. Concentration-response curves (CRCs) were derived directly from the primary screen, and both potency and efficacy values were used to identify compounds with robust bioactivity profiles. We screened the NIH Chemical Genomics Center (NCGC) Pharmaceutical Collection (NPC) and Mechanism Interrogation Plate (MIPE) small molecule collections of approved and investigational compounds against these cell lines; and measured metabolically active cells after 48 hours of compound treatment as a proxy for cell viability.
Assay Submitter: Nathalia J. Martinez, National Center for Advancing Translational Sciences, National Institutes of Health, Rockville, MD, USA; email: natalia.martinez@nih.gov
[1] Shen, M et al. Quantitative high-throughput phenotypic screening of pediatric cancer cell lines identifies multiple opportunities for drug repurposing. Oncotarget 2017 Dec 19;9(4):4758-4772. PMID 29435139.
The cells were obtained from University of North Carolina (UNC), Pediatric Preclinical Testing Program (PPT), and Coriell Institute (CI).
qHTS cell viability assay:
Cells were assayed in growth media at a density of 500-1,000 cells/well. Five microliters of cells were dispensed into 1,536-well, white, solid-bottom, TC-treated plates (Greiner Bio One) using a multidrop dispenser and incubated at 37 degrees C, 5% CO2, under a humidified atmosphere for 5 hours. Twenty-three nanoliters of compounds and controls (neutral control DMSO or positive control bortezomib at final concentration of 2.3 µM) were subsequently transferred by Kalypsys pintool. For primary screens, the MIPE collection was tested at 11-point dilutions (final concentrations range from 0.78 nM to 46 µM) and the NPC collection at 8-point dilutions (final concentrations range from 0.59 nM to 46 µM). Compounds tested in follow-up screens were assayed at 11-point dilutions. Cells were incubated for 48 hours, followed by addition of 3 µL of CellTiter-Glo (Promega). After a 15 min incubation at room temperature, samples were analyzed for luminescence intensity using a ViewLux High-throughput CCD imager equipped with clear filters.
(qHTS replaces the single test concentration by a dilution series.)
For the molecule `CCCCC1C(=O)N(c2ccccc2)N(c2ccc(O)cc2)C1=O` (stereo not given), the Potency was 11 µM (active).
In the case of `CCOC(=O)c1ccccc1O`, the Potency entry is “inactive”.
For the molecule `Cc1ccc2c(n1)Oc1ccc(C(C)C(=O)OCC(=O)N(C)C)cc1C2` (stereo not given), the Potency result is “inactive”.
`Cc1c(Nc2ncccc2C(=O)O)cccc1C(F)(F)F`: the Potency result is “inactive”.
For the molecule `CNC(=O)c1c(I)c(NC(=O)CCCCC(=O)Nc2c(I)c(C(=O)O)c(I)c(C(=O)NC)c2I)c(I)c(C(=O)O)c1I`, the Potency result is “inactive”.
Same read-out and setting: then `C=CCCCCCCCCC(=O)O`, with “inactive”; and `O=C(O)Cc1ccc2c(c1)C(=O)c1ccccc1CO2`, with “inactive”; and `CCCSc1ccc2nc(NC(=O)OC)[nH]c2c1`, with 0.872 µM (active).
Regarding `Nc1ccc(O)c(C(=O)O)c1`, the Potency entry was “inactive”.
Still for that read-out and setting: then `O=C(OCc1ccccc1)c1ccccc1`, with “inactive”; and `S=c1[nH]c2ccccc2s1`, with “inactive”; and `CCOc1ccc2nc(S(N)(=O)=O)sc2c1`, with “inactive”.
For `CC(C)(C)c1nnc(NS(=O)(=O)c2ccc(N)cc2)s1`, the Potency entry was “inactive”.
As for `Cc1nc2ccccc2n1Cc1ccc(Cl)cc1`, the Potency was 3.47 µM (active).
Consider `CC(C)OC(=O)c1cc(C(=O)OC(C)C)cc([N+](=O)[O-])c1`, for which the Potency result was “inactive”.
`c1ccc2sc(SSc3nc4ccccc4s3)nc2c1`: the Potency entry is “inactive”.
Take `COc1ccnc2c1CCCCC2S(=O)c1nc2ccccc2[nH]1` (stereo not given): the Potency entry was “inactive”.
Consider `[O-][n+]1ccccc1SSc1cccc[n+]1[O-]`, for which the Potency is 0.338 µM (active).
Same read-out and setting: as for `CN(C)c1ccc(C(=C2C=CC(=[N+](C)C)C=C2)c2ccccc2)cc1`, the figure is 0.0347 µM (active); as for `CCCCCCCCCCCCCCCC(=O)OC(C)C`, “inactive”.
On to `Nc1ccc(O)c([N+](=O)[O-])c1`, for which the Potency result was “inactive”.
`O=C(O)Cc1ccc(-c2ccccc2)cc1`: the Potency entry is “inactive”.
As to `COC(=O)c1nc(Cl)c(Cl)nc1N`, the Potency is 0.872 µM (active).
Regarding `N=C(N)N`, the Potency entry was “inactive”.
Regarding `CC(C(=O)O)c1ccc2c(c1)[nH]c1ccc(Cl)cc12` (stereo not given), the Potency result was “inactive”.
Same read-out and setting: as for `O=c1[nH]c2ccccc2n1CCCN1CCN(C(c2ccccc2)c2ccccc2)CC1`, the figure is 15.5 µM (active); as for `Nc1c(CC(=O)O)cccc1C(=O)c1ccc(Br)cc1`, “inactive”.
For `O=C(Nc1ccc(C(=O)O)c(O)c1)c1ccccc1`, the Potency result was “inactive”.
`Nc1nc2ccc([N+](=O)[O-])cc2s1`: the Potency is 25.2 µM (active).
`O=C(O)Cc1cccc(-c2cc(CCCCCCc3ccc(O[C@H]4O[C@H](CO)[C@@H](O)[C@H](O)[C@@H]4O)c(-c4cccc(CC(=O)O)c4)c3)ccc2O[C@H]2O[C@H](CO)[C@@H](O)[C@H](O)[C@@H]2O)c1`: the activity change, negative = cytotoxic was 10.4% [at 0.73 µM].
`COc1cccc2c1C(=O)c1c(O)c3c(c(O)c1C2=O)C[C@@](O)(C(=O)CO)C[C@@H]3O[C@H]1C[C@H](N)[C@H](O[C@@H]2CCCCO2)[C@H](C)O1`: the Potency is 0.777 µM (active).
Same read-out and setting: then `CN(C)CCn1nnnc1SCC1=C(C(=O)O)N2C(=O)[C@@H](NC(=O)Cc3csc(N)n3)[C@H]2SC1`, with “inactive”; and `Cc1ccc(C(=O)c2ccc(CC(=O)O)n2C)cc1`, with “inactive”; and `Oc1c(Br)cc(Br)c2cccnc12`, with 15.5 µM (active).
Still for that read-out and setting: then `C#C[C@]1(O)CC[C@H]2[C@@H]3CCc4cc(O)ccc4[C@H]3CC[C@@]21C`, with 24.6 µM (active); and `CC(C(=O)O)c1ccc(C(=O)c2cccs2)cc1` (stereo not given), with “inactive”; and `CN(C)c1ccc(N=NS(=O)(=O)O)cc1`, with “inactive”.
As to `COC(=O)Nc1nc2ccc(C(=O)C3CC3)cc2[nH]1`, the Potency is 1.1 µM (active).
Same read-out and setting: as for `COc1cc2c3cc1Oc1cc(ccc1O)C[C@@H]1c4c(cc(OC)c(O)c4Oc4ccc(cc4)C[C@@H]3N(C)CC2)CC[N+]1(C)C`, the entry is “inactive”.
The same measure, in the same setting: then `CC(=O)SCC(CC(=O)c1ccc(C)cc1)C(=O)O` (stereo not given), with “inactive”.
